Assay results from PubChem BioAssay (EPA / NIEHS).
Results filed as inconclusive are left out. The source made the active and inactive calls. Rule for the calls: active = hit-call score of the fitted dose curve at least 0.9, where 1 is the maximum; inconclusive = response in the unintended direction; inactive = score below 0.9.

How the values were obtained:
[1] = target: human Vascular Endothelial Growth Factor Receptor 1 (VEGFR1), FLT1 (gene 2321) (UniProt P17948); assay: NVS_ENZ_hVEGFR1: NovaScreen (NVS) Enzymatic Assay for human Vascular Endothelial Growth Factor Receptor 1 (VEGFR1) (AID 2283226)
human Vascular Endothelial Growth Factor Receptor 1 (VEGFR1), FLT1 (gene 2321), sequence (P17948 whole entry, looked up): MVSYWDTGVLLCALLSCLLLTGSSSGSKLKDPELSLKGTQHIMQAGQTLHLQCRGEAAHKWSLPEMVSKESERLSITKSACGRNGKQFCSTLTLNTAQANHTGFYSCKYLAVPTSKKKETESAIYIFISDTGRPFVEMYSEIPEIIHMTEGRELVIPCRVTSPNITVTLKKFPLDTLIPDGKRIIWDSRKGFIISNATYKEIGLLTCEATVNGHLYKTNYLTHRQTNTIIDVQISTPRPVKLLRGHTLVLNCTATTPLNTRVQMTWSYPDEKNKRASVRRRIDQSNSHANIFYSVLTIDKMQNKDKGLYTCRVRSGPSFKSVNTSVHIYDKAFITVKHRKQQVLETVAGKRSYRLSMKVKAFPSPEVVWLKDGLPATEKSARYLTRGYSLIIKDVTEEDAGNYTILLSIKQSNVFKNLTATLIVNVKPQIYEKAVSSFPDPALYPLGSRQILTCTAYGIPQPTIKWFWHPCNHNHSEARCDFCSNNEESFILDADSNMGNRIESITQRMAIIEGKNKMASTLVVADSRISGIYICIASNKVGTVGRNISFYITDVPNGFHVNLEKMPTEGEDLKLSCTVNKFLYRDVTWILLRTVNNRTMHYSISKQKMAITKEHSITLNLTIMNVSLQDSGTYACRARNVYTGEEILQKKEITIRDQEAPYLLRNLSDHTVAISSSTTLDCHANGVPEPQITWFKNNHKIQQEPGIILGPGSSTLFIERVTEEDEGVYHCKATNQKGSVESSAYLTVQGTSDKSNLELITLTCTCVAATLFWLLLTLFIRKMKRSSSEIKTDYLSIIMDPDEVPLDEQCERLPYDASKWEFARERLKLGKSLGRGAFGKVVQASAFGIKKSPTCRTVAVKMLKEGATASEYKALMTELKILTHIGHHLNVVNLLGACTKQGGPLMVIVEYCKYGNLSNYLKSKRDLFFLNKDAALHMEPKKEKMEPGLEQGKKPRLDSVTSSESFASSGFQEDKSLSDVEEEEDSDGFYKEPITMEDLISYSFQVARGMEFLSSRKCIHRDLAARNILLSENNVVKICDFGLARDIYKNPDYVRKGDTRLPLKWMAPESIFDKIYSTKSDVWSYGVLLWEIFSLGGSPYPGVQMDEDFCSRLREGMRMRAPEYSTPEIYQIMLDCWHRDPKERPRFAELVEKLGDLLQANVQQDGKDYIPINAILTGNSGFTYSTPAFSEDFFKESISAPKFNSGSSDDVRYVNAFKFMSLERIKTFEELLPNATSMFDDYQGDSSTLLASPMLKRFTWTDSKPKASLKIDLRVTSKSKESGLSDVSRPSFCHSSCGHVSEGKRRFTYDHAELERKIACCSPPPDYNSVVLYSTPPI
How it was run: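 Cell-free assay of recombinant human VEGFR1 kinase with substrate, measured 1 h after dosing; fluorescence with electrophoretic mobility-shift separation of substrate and product, referenced to DMSO; primary screen at 25 uM in duplicate, actives then run in concentration series.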

[2] = target: human Protein Tyrosine Phosphatase Receptor Type F (PTPRF), PTPRF (gene 5792) (UniProt P10586); assay: NVS_ENZ_hPTPRF: NovaScreen (NVS) Enzymatic Assay for human Protein Tyrosine Phosphatase Receptor Type F (PTPRF) (AID 2283213)
How it was run: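 Cell-free fluorescence enzyme assay with recombinant protein and substrate; product separated by electrophoretic mobility shift. Read 1 h after dosing, single 25 uM duplicate screen, then concentration-response up to 50 uM; loss of signal vs DMSO.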

[3] = target: human Protein Tyrosine Phosphatase Receptor Type M (PTPRM), PTPRM (gene 5797) (UniProt P28827); assay: NVS_ENZ_hPTPRM: NovaScreen (NVS) Enzymatic Assay for human Protein Tyrosine Phosphatase Receptor Type M (PTPRM) (AID 2283215)
How it was run: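 Cell-free recombinant PTPRM with fluorogenic substrate; product separated from substrate by electrophoretic mobility shift and read by fluorescence, 1.33 h after dosing. Primary screen single concentration (25 uM) in duplicate; actives retested in concentration series; loss of signal versus DMSO.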

[4] = target: human Raf-1 Proto-Oncogene, serine/threonine Kinase (RAF1), RAF1 (gene 5894) (UniProt P04049); assay: NVS_ENZ_hRAF1: NovaScreen (NVS) Enzymatic Assay for human Raf-1 Proto-Oncogene, serine/threonine Kinase (RAF1) (AID 2283216)
human Raf-1 Proto-Oncogene, serine/threonine Kinase (RAF1), RAF1 (gene 5894), sequence (P04049 whole entry, looked up): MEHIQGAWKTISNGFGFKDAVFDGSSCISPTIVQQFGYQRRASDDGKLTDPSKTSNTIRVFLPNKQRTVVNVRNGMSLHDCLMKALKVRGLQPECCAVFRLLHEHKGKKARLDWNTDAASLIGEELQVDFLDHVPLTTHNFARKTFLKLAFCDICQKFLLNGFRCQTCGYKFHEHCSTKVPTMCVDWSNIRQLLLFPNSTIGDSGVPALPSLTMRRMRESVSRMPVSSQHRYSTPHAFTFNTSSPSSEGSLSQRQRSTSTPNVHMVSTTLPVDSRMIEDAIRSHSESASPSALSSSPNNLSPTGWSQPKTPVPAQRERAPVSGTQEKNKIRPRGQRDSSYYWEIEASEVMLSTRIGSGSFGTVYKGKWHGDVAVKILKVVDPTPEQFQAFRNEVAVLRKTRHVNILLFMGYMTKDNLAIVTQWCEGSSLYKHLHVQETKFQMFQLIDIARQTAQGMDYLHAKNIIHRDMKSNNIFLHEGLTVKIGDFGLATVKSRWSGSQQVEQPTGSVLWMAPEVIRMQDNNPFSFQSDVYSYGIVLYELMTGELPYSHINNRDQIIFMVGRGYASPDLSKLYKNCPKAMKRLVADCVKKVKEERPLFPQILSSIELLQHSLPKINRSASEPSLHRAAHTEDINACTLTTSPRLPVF
How it was run: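 Cell-free recombinant kinase with specific fluorescent substrate, product separated by electrophoretic mobility shift; read 1 h after dosing. Primary screen at 25 uM in duplicate; hits then run in concentration-response up to 50 uM, fitted as loss of signal versus DMSO.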

[5] = target: human Sirtuin 1 (SIRT1), SIRT1 (gene 23411) (UniProt Q96EB6); assay: NVS_ENZ_hSIRT1: NovaScreen (NVS) Enzymatic Assay for human Sirtuin 1 (SIRT1) (AID 2283219)
How it was run: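 Cell-free recombinant SIRT1 with a fluorescent substrate; substrate and product separated by electrophoretic mobility shift and read by fluorescence intensity, 1 h after dosing. Primary screen at 25 uM in duplicate; hits re-run in concentration-response up to 50 uM, relative to DMSO.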

[6] = target: human Tyrosine Protein Kinase Receptor Tie-2 (Tie2), TEK (gene 7010) (UniProt Q02763); assay: NVS_ENZ_hTie2: NovaScreen (NVS) Enzymatic Assay for human Tyrosine Protein Kinase Receptor Tie-2 (Tie2) (AID 2283225)
human Tyrosine Protein Kinase Receptor Tie-2 (Tie2), TEK (gene 7010), sequence (Q02763 whole entry, looked up): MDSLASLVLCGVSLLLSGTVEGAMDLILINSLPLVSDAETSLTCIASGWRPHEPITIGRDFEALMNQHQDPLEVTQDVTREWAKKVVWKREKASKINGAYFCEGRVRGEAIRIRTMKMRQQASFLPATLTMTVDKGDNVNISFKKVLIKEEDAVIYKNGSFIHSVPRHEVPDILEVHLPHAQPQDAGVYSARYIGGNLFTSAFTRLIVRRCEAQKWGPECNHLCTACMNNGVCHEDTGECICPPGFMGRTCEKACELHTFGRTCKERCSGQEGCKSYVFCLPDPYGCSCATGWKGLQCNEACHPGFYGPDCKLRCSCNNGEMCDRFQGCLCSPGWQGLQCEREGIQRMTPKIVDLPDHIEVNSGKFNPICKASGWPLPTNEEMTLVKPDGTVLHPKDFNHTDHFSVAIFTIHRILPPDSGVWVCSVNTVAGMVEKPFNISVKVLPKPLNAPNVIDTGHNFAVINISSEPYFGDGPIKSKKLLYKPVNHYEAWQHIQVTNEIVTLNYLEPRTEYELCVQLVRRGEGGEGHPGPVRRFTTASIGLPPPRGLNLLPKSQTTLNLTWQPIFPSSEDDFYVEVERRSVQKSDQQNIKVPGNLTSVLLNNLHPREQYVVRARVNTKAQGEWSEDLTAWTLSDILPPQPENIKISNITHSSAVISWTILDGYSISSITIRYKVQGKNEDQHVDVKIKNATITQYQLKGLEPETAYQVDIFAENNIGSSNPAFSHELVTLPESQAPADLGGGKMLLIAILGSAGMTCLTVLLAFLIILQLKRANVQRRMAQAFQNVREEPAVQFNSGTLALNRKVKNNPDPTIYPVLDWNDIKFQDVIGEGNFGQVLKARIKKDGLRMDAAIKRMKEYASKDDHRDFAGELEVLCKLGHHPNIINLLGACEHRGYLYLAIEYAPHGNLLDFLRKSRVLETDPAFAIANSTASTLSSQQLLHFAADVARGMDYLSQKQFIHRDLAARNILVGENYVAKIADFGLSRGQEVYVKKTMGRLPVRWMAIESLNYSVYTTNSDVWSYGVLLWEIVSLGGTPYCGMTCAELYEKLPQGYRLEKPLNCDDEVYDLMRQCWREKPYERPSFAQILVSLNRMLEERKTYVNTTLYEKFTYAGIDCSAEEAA
How it was run: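 Recombinant human Tie2 kinase activity was read cell-free by fluorescence with electrophoretic mobility shift, 1 hour after dosing. The screen used 25 uM in duplicate, then concentration-response up to 50 uM. Signal loss was scored against DMSO.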

[7] = target: human Vascular Endothelial Growth Factor Receptor 2 (VEGFR2), KDR (gene 3791) (UniProt P35968); assay: NVS_ENZ_hVEGFR2: NovaScreen (NVS) Enzymatic Assay for human Vascular Endothelial Growth Factor Receptor 2 (VEGFR2) (AID 2283230)
human Vascular Endothelial Growth Factor Receptor 2 (VEGFR2), KDR (gene 3791), sequence (P35968 whole entry, looked up): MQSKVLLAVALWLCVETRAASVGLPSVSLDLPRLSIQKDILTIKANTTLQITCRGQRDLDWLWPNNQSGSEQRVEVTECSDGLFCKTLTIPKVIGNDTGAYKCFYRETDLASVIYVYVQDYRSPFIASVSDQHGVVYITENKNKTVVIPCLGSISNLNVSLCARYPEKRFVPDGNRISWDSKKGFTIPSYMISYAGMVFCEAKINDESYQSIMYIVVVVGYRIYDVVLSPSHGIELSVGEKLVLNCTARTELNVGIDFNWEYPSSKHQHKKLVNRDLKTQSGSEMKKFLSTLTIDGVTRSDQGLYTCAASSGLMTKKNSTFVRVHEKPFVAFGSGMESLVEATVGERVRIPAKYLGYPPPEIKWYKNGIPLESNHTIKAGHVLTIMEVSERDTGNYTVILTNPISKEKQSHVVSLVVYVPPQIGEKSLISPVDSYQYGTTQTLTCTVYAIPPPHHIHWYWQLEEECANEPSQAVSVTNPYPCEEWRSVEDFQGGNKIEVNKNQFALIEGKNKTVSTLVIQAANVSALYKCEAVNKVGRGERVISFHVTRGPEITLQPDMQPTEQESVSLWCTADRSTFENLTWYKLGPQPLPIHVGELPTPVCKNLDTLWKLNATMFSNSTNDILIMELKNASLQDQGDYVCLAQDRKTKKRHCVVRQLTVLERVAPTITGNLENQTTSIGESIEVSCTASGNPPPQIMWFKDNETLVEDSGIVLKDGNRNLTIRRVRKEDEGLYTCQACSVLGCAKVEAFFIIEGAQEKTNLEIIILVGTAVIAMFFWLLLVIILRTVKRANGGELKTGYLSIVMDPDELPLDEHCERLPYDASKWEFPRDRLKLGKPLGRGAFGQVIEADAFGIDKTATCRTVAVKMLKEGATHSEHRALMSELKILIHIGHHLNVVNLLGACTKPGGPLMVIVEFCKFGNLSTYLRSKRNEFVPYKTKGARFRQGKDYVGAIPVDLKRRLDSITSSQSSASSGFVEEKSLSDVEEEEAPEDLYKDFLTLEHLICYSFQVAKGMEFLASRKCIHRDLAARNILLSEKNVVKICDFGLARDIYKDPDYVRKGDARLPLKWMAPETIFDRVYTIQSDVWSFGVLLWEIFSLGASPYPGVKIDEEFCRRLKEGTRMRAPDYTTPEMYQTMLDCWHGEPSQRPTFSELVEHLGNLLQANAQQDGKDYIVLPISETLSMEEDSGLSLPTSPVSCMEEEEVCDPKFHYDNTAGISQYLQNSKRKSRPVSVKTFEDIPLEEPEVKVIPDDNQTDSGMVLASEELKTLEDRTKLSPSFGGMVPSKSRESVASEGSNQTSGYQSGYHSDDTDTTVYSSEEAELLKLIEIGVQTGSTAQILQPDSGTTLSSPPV
How it was run: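 Cell-free recombinant VEGFR2 kinase, fluorescent substrate with electrophoretic mobility-shift separation; read 1 h after dosing. Screened at 25 uM in duplicate, hits to concentration-response up to 50 uM; loss-of-signal versus DMSO.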

[8] = target: sheep Cyclooxygenase-1 (Cox1), PTGS1 (gene 443551) (UniProt P05979); assay: NVS_ENZ_oCOX1: NovaScreen (NVS) Enzymatic Assay for sheep Cyclooxygenase-1 (Cox1) (AID 2283239);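 note: actives reduce cyclooxygenase activity so potencies are for inhibitors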
sheep Cyclooxygenase-1 (Cox1), PTGS1 (gene 443551), sequence (P05979 whole entry, looked up): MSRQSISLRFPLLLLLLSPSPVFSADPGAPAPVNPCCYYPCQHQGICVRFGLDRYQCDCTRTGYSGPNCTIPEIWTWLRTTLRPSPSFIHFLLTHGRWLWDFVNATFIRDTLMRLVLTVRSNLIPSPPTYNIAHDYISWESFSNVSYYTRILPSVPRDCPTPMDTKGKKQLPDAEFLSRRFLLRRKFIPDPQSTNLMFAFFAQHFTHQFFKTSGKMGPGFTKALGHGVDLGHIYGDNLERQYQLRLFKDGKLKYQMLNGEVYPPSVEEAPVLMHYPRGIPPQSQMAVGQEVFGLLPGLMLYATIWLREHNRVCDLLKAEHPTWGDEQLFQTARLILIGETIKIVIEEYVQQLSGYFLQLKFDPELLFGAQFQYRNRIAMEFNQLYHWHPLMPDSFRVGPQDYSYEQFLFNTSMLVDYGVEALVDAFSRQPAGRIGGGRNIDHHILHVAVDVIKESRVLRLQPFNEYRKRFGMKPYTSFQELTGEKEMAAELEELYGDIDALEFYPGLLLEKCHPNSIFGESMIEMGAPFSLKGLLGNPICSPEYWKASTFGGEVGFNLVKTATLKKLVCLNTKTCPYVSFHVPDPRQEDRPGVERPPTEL
How it was run: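 Native ovine seminal vesicle protein serves as enzyme source in this biochemical assay. Colorimetric signal is recorded 0.66 h after chemical addition, and decreases versus the DMSO control define activity.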

[9] = tested on: rat Monoamine Oxidase, MAO-A, Central (MAOAC), gene 29253; assay: NVS_ENZ_rMAOAC: NovaScreen (NVS) Enzymatic Assay for rat Monoamine Oxidase, MAO-A, Central (MAOAC) (AID 2283243);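 note: potency refers to inhibition seen as signal drop below DMSO baseline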
How it was run: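 Rat brain tissue extract served as the cell-free enzyme source; activity was measured by radiometric scintillation counting 1.5 hours after compound addition. Loss of signal relative to DMSO baseline indicated inhibition; primary screen at 25 uM in duplicate.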

[10] = target: human Vascular Endothelial Growth Factor Receptor 3 (VEGFR3), FLT4 (gene 2324) (UniProt P35916); assay: NVS_ENZ_hVEGFR3: NovaScreen (NVS) Enzymatic Assay for human Vascular Endothelial Growth Factor Receptor 3 (VEGFR3) (AID 2283229)
How it was run: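 Cell-free recombinant VEGFR3 kinase reaction with fluorescent substrate, read 1 h after dosing by electrophoretic mobility shift separation of substrate and product. Single-concentration duplicate screen at 25 uM, then concentration-response up to 50 uM; loss of activity versus DMSO.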

[11] = target: human Rho Associated Coiled-coil Containing Protein Kinase 1 (ROCK1), ROCK1 (gene 6093) (UniProt Q13464); assay: NVS_ENZ_hROCK1: NovaScreen (NVS) Enzymatic Assay for human Rho Associated Coiled-coil Containing Protein Kinase 1 (ROCK1) (AID 2283214)
How it was run: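 Cell-free recombinant human ROCK1 activity assay; fluorescent substrate and product separated by electrophoretic mobility shift, read 1 h after dosing. Screened in duplicate at 25 uM; loss of signal versus DMSO baseline scored as inhibition.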

[12] = tested on: rat Monoamine Oxidase, MAO-A, Peripheral (MAOAP), gene 29253; assay: NVS_ENZ_rMAOAP: NovaScreen (NVS) Enzymatic Assay for rat Monoamine Oxidase, MAO-A, Peripheral (MAOAP) (AID 2283237)
How it was run: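 Rat liver mitochondrial membranes served as the MAO-A source, with enzyme activity measured by radiometric scintillation counting 1.17 hours after dosing. Loss of signal was fitted against DMSO; primary screen used 25 uM in duplicate, follow-up used concentration series.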

[13] = target: rat Monoamine Oxidase, MAO-B, Central (MAOBC), Maob (gene 25750) (UniProt P19643); assay: NVS_ENZ_rMAOBC: NovaScreen (NVS) Enzymatic Assay for rat Monoamine Oxidase, MAO-B, Central (MAOBC) (AID 2283238)
How it was run: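 MAO-B activity in rat brain tissue preparation, cell-free, measured radiometrically by scintillation counting 1.17 h after dosing. Screened in duplicate at 25 uM; actives then in concentration-response up to 50 uM. Loss of signal versus DMSO scored.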

[14] = target: rat Monoamine Oxidase, MAO-B, Peripheral (MAOBP), Maob (gene 25750) (UniProt P19643); assay: NVS_ENZ_rMAOBP: NovaScreen (NVS) Enzymatic Assay for rat Monoamine Oxidase, MAO-B, Peripheral (MAOBP) (AID 2283242)
[15] = target: rat Acetylcholinesterase (AChE), Ache (gene 83817) (UniProt P37136); assay: NVS_ENZ_rAChE: NovaScreen (NVS) Enzymatic Assay for rat Acetylcholinesterase (AChE) (AID 2283233)
How it was run: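 Rat brain membrane acetylcholinesterase activity measured colorimetrically 0.33 h after compound addition, loss of signal relative to DMSO. Primary screen in duplicate at 25 uM; actives re-run as concentration-response with 50 uM top concentration.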

[16] = target: human Sirtuin 2 (SIRT2), SIRT2 (gene 22933) (UniProt Q8IXJ6); assay: NVS_ENZ_hSIRT2: NovaScreen (NVS) Enzymatic Assay for human Sirtuin 2 (SIRT2) (AID 2283217)
How it was run: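 Cell-free recombinant human SIRT2, fluorescent substrate with product separated by electrophoretic mobility shift, 1 hr. Screened in duplicate at 25 uM; hits rerun singly in concentration-response up to 50 uM, relative to DMSO.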

[17] = target: human SRC Proto-Oncogene, Non-receptor Tyrosine Kinase (SRC), SRC (gene 6714) (UniProt P12931); assay: NVS_ENZ_hSRC: NovaScreen (NVS) Enzymatic Assay for human SRC Proto-Oncogene, Non-receptor Tyrosine Kinase (SRC) (AID 2283223)
How it was run: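 Cell-free kinase activity assay with fluorescent substrate, product separated by electrophoretic mobility shift, read 1 h after dosing. Duplicate single point at 25 uM, then concentration-response up to 50 uM; loss of signal versus DMSO.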

[18] = tested on: bovine Angiotensin II Receptor Type 2 (AT2), gene 407157; assay: NVS_GPCR_bAT2: NovaScreen (NVS) G Protein-Coupled Receptor Assay for bovine Angiotensin II Receptor Type 2 (AT2) (AID 2283240)
How it was run: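 Radioligand displacement on bovine cerebellar membranes, 1 hour incubation, filter-based scintillation counting; loss of signal vs DMSO. Duplicate single-point screen at 25 uM, then concentration-response to 50 uM maximum.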

Structure (SMILES): C=C(C)C(=O)OCC(CC)CCCC (centres undefined)
- outcome [1]: inactive

Structure (SMILES): Nc1c(Oc2ccccc2)cc(O)c2c1C(=O)c1ccccc1C2=O
- AC50 [1]: 0.898 µM (active)

Structure (SMILES): Clc1cccc(Cl)c1Cl
- outcome [2]: inactive
- outcome [3]: inactive
- outcome [4]: inactive
- outcome [5]: inactive
- outcome [6]: inactive
- outcome [1]: inactive

Structure (SMILES): O=C(CBr)c1ccc(O)cc1
- outcome [7]: inactive

Structure (SMILES): O=C(O)COc1cc(Cl)c(Cl)cc1Cl
- outcome [8]: inactive

Structure (SMILES): Oc1c(Cl)cc(Cl)cc1Cl
- outcome [9]: inactive

Structure (SMILES): CCCCCCCCCCCCOS(=O)(=O)O
- AC50 [4]: 25 µM (active)
- AC50 [6]: 26.9 µM (active)

Structure (SMILES): CC(C=O)Cc1ccc2c(c1)OCO2 (centres undefined)
- AC50 [8]: 25 µM (active)

Structure (SMILES): Nc1ncn[nH]1
- outcome [8]: inactive

Structure (SMILES): COc1nn(C(=O)NS(=O)(=O)c2ccccc2OC(F)(F)F)c(=O)n1C
- AC50 [6]: 24.5 µM (active)
- AC50 [10]: 11.4 µM (active)

Structure (SMILES): O=C(O)C1(c2ccc3c(c2)OC[C@H](Cc2ccc(-c4ccccc4)cc2)[C@H]3O)CCCC1
- outcome [11]: inactive

Structure (SMILES): Oc1cc(Cl)c(Cl)cc1Cl
- outcome [4]: inactive
- outcome [7]: inactive
- AC50 [12]: 19.6 µM (active)
- AC50 [13]: 8.69 µM (active)
- AC50 [14]: 17.7 µM (active)
- AC50 [9]: 16.5 µM (active)

Structure (SMILES): C=CC(=O)NC(C)(C)CC(C)=O
- AC50 [8]: 21.4 µM (active)

Structure (SMILES): CCOC(=O)C(SP(=S)(OC)OC)c1ccccc1 (centres undefined)
- AC50 [15]: 10.2 µM (active)

Structure (SMILES): CN(C)CCN(C)C
- outcome [8]: inactive

Structure (SMILES): N#CCCC(Br)(C#N)CBr (centres undefined)
- AC50 [8]: 4.04 µM (active)

Structure (SMILES): OCCN(CCO)CCO
- outcome [5]: inactive
- outcome [7]: inactive

Structure (SMILES): c1ccc2sc(SNC3CCCCC3)nc2c1
- outcome [8]: inactive

Structure (SMILES): N#Cc1cccnc1
- outcome [11]: inactive
- outcome [16]: inactive
- outcome [17]: inactive
- outcome [6]: inactive
- outcome [1]: inactive
- outcome [7]: inactive
- outcome [18]: inactive

Structure (SMILES): Oc1cccc(-c2ccccc2)c1
- AC50 [9]: 10.9 µM (active)
